CCHFV vOTU inh: CCHFV vOTU protease inhibition. actives 0.55% (n = 370,000). inhibition, % at 11.5 µM. Pep-AMC fluorescence; in the data active means inhibition above about 30%; further: 0% = vehicle wells with enzyme and 100% = no enzyme wells
RecA splice inh: Mtb RecA intein splicing inhibition; AID 2221; actives 0.75% (n = 290,000); P9WHJ3; cell-free RecA intein splicing, fluorescence; inhibition, % (concentration not given with the values); in the data active means inhibition above about 30%;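 further: 0% = vehicle wells and 100% = reference inhibitor control wells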
SARS 3CLpro inh-1: SARS-CoV 3CLpro protease inhibition; P0C6X7; recombinant SARS-CoV 3CLpro, quenched FRET peptide cleavage; inhibition, % at 6 µM; actives 0.14% (n = 290,000); AID 1706; in the data active means inhibition above about 12%
VHR inh abs: inhibitors of human VHR1 phosphatase (DUSP3); P51452; recombinant VHR phosphatase, pNPP absorbance; inhibition, % at 13.3 µM; actives 0.52% (n = 290,000); in the data active means inhibition above about 50%
Target sequence (P51452 whole entry, looked up): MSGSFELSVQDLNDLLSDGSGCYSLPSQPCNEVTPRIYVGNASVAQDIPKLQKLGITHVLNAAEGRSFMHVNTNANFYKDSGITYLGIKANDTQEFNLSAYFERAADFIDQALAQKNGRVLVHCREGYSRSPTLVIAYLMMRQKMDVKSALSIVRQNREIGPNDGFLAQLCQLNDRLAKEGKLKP
SARS 3CLpro inh-2: confirmation of SARS coronavirus 3C-like protease inhibitors; shares compounds with SARS 3CLpro inh-1; QFRET protease activity assay, 3CLpro; inhibition, % at 6 µM; actives 36% (n = 380); in the data active means inhibition above about 13%
The depositor's hits bear a star; · = no result shown. Sampled rows, rich in hits. Any-hit rate of the full collection: about 1.5%.

SMILES	CCHFV vOTU inh	RecA splice inh	SARS 3CLpro inh-1	VHR inh abs	SARS 3CLpro inh-2
Cc1ccc(S(=O)(=O)N2[C@@H](c3ccccc3F)C(C(=O)O)=CC[C@H]2c2ccc3c(c2)OCO3)cc1	6	·	·	·	·
CCOc1cc(/C=N/n2cnnc2)ccc1OCC(=O)Nc1ccccc1OC	8	1	-3	36	·
Cc1cccc(NC(=S)NN2CCOCC2)c1C	15	6	13*	-21	0
Cn1c(SCC(=O)Nc2ccc3nc(SCC(=O)NC4CC4)sc3c2)nnc1-c1ccccc1	-7	-4	2	-12	·
O=S(=O)(c1cccc(NC(=S)N2CCN(c3ccccc3)CC2)c1)C(F)F	-2	-1	13*	-6	3
CC(C)(C)C(=O)NC(=S)Nc1sc2c(c1C#N)CCCCC2	-16	-1	34*	10	3
O=C(C[C@H]1C/C=C\CC[C@H](Cc2ccc(F)cc2)C(=O)O[C@H](c2ccccc2)CNC1=O)N[C@H](CO)Cc1ccccc1	28	·	·	·	·
COc1ccccc1N1CCN(C(=O)c2ccc3nc(-c4ccco4)c(-c4ccco4)nc3c2)CC1	4	7	-4	27	·
COc1ccc(N2CCN(C(=O)c3cc(=O)[nH]c4ccccc34)CC2)cc1	-2	-3	27*	37	27*
Cc1cc(/C=N/NC(N)=S)c(C)n1-c1ccc(Br)cc1	18	4	-3	-14	·
Cc1ccc(-n2nc(C)c(C(=O)O)n2)c(C)c1	12	11	-1	13	·
NC(=S)N/N=C/c1ccc(C23CC4CC(CC(C4)C2)C3)cc1	·	·	14*	1	-2
COC(=O)C(O)(NC(=O)c1ccncc1)C(F)(F)F (stereo not given)	9	-2	0	-11	·
O=C(Nc1nc(-c2ccccc2)cs1)c1cccc([N+](=O)[O-])c1C(=O)O	1	-4	16*	22	28*
COc1ccc(N(Cc2cc3ccccc3[nH]c2=O)S(=O)(=O)c2ccc(OC)cc2)cc1	5	-2	16*	-6	6
O=C(Oc1cccnc1)c1ccc(Cl)cc1	-1	3	24*	0	34*
O=C1c2[nH]nc(-c3ccccc3O)c2C(c2ccc(F)cc2)N1Cc1ccco1 (stereo not given)	17	20	2	26	·
Cc1ccc2c(C(=O)CN3CCN(C(=O)c4ccco4)CC3)c(C)[nH]c2c1	-16	0	6	1	·
CCn1c(COc2ccccc2)nnc1SCC(=O)C(C)(C)C	19	0	15*	4	-2
Cc1ccc(C(=O)n2cnc3ccccc32)cc1C	-12	36*	19*	-15	26*
CSCCCNc1nc(C)nc2c1nnn2Cc1ccccc1	17	·	·	·	·
CN(C)S(=O)(=O)c1cccc(NC(=O)c2cccc(N3C(=O)CCC3=O)c2)c1	-3	·	·	·	·
CC(C)CNS(=O)(=O)/C=C/c1ccccc1CCNC(=O)OC(C)(C)C	9	·	·	·	·
O=C(COC(=O)c1ccccc1SCC(=O)N1CCCC1)Nc1ccccc1C(F)(F)F	-8	2	-4	49	·
Cc1cccc(NS(=O)(=O)c2ccc(C3CCCCC3)cc2)c1	28	10	3	22	·
SMILES	CCHFV vOTU inh	RecA splice inh	SARS 3CLpro inh-1	VHR inh abs	SARS 3CLpro inh-2
CCN(CC)CCCNC(=O)CN1N=C(c2ccc(OC)cc2)CCC1=O	1	1	-4	49	·
O=S(=O)(Nc1cc(F)ccc1F)c1cccc2nonc12	-1	-1	13*	28	-6
S=C(c1ccc(-c2ccccc2Cl)o1)N1CCCCC1	3	2	27*	-5	-7
COc1cccc(C2C(C(C)=O)=C(C)Nc3ncnn32)c1 (stereo not given)	·	-1	-1	21	·
COCCNC(=O)C(c1cccc(OC)c1)N(Cc1cccs1)C(=O)Cn1nnc2ccccc21 (stereo not given)	9	1	32*	22	35*
CCN(CCCNC(=O)CN(C)S(=O)(=O)c1ccc2c(c1)CCC(=O)N2)c1cccc(C)c1	1	-3	4	12	·
O=C(NCc1ccco1)C(c1ccco1)N(C(=O)Cn1nnc2ccccc21)c1ccc2c(c1)CCC2 (stereo not given)	8	12	15*	·	26*
Cc1noc(NS(=O)(=O)c2ccc(NC(=O)Nc3ccc(Cl)c(Cl)c3)cc2)c1C	14	20	16*	3	10
Cc1ccc(/C=N\Nc2cn[nH]c(=O)c2Cl)cc1	3	-1	-1	9	·
CCOC(=O)[C@@]12CN(C(=O)OC(C)(C)C)CC=C1N(Cc1ccc(OC)cc1)C(=O)[C@H]2CC(=O)NCc1ccc(C)o1	8	·	·	·	·
Cc1ccc(C(=O)c2c3ccccc3[n+]([O-])n2CCC(N)=O)cc1	0	3	33*	29	36*
O=C(c1c(Cl)nc2sccn12)N1CCN(c2cccc(Cl)c2)CC1	21	3	44*	17	3
COC(=O)C1CN(Cc2cn(CCOC(C)=O)nn2)CCS(=O)(=O)N1Cc1ccc(OC)cc1 (stereo not given)	13	·	·	·	·
O=C1C(C2=NC(c3ccccn3)C3C(=O)N(c4ccccc4)C(=O)C23)=C(O)c2ccccc21 (stereo not given)	16	-2	80*	-7	3
CCS(=O)(=O)N(C)C[C@@H]1OCc2ccccc2-c2c(n(C)c3ccccc23)C(=O)N([C@H](C)CO)C[C@@H]1C	15	·	·	·	·
COc1ccc(C(C(=O)NCC2CCCO2)N(C(=O)Cn2nnc3ccccc32)c2ccc(NC(C)=O)cc2)cc1 (stereo not given)	9	1	35*	2	30*
CCOC(=O)c1ccc(NC(=O)CN2C(=O)C(CC)SC(CC)C2=O)cc1 (stereo not given)	3	2	13*	16	-2
Cc1ccc(OCC(=O)N/N=C/c2ccc([N+](=O)[O-])o2)cc1	16	10	13*	22	-6
O=C(NC(NC(=S)Nc1cccc(Cl)c1)C(Cl)(Cl)Cl)OCc1ccccc1 (stereo not given)	-6	14	13*	21	6
O=C1C(=O)N(CCCc2ccccc2)c2ccccc21	·	8	19*	1	22*
Cc1onc(-c2ccccc2Cl)c1C(N)=O	7	-1	2	32	·
COc1ccc([C@H]2C[C@H](O)[C@@H](n3cc(C4CC4)nn3)CN2C(=O)C2CCCCC2)cc1	22	·	·	·	·
CCC(C)(C)n1nnnc1C(c1ccncc1)N1CCN(c2cccc(OC)c2)CC1 (stereo not given)	-2	-1	-4	6	·
COc1ccc(C(=O)n2c(SC)nc3cc4c(cc32)OCCO4)cc1	9	·	12*	28	92*
